About 7,900 targets were measured; listed, in parts, are those with a hit and a random draw of the rest. About 0.6% of all pairs of compound and target were hits. A number with no mark means an inactive call.
How the values were obtained:
Test in all cases: log2 fold change, soluble protein after heating vs DMSO (PISA); higher = thermal stabilisation; K562 cells, 10 uM, 30 min; active = over 0.2 and 3.5 SD of the protein, either way, in both replicates (recomputed)
[1] = compound: CC[C@@H]1C(=O)N(C)c2cnc(Nc3ccc(C(=O)NC4CCN(C)CC4)cc3OC)nc2N1C1CCCC1
Outline: (§1)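 Values are thermal stability changes relative to control samples and are taken from duplicates. They are stated as log2 fold changes. Before quantification by TMTpro 16plex LC-MS/MS with equalised channel sums, K562 cells at 2×10^6 cells/mL were treated with 10 μM compound for 30 min, heated in aliquots for 3 min across 48°C-58°C, pooled, extracted in PBS with 0.5% NP-40 at 4°C, and centrifuged at 21,000xg for 90 min to give the soluble supernatant.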

[2] = compound: CC[C@@H]1C(=O)N(C)c2cnc(Nc3ccc(C(=O)N[C@H]4CC[C@H](N5CCN(CC6CC6)CC5)CC4)cc3OC)nc2N1C(C)C [volasertib]
Outline: as §1

[3] = compound: CC[C@H](C)N1C=C(C2=C(C=C(C=C21)C3=CN=C(C=C3)N4CCNCC4)C(=O)NCC5=C(C=C(NC5=O)C)C)C
Outline: as §1

[4] = compound: CCn1c(C(=O)N(C2CC2)C2CC2)cc2c3c(ncn3C)c(Nc3cc(C)n(C)n3)nc21
Outline: as §1

[5] = compound: CN1C2=C(C3=C1C(=O)N(N=C3)CC4=CC(=CC=C4)N)SC(=C2)S(=O)C
Outline: as §1

[6] = compound: CC[C@H](C)[C@@H](C(=O)N[C@@H]([C@@H](C)O)C(=O)N[C@@H](CC(C)C)C(=O)[C@]1(CO1)C)NC(=O)[C@H]([C@@H](C)CC)N(C)C(=O)C [epoxomicin]
Outline: as §1

[7] = compound: CCn1cc(-c2ccnc3[nH]c(-c4cccc(CN(C)C)c4)cc23)c(-c2ccc(NC(=O)N(C)C)cc2)n1
Outline: as §1

[8] = compound: CN(C)CC(=O)Nc1ccc2[nH]c(=O)c3ccccc3c2c1
Outline: as §1

[9] = compound: CN(CCOC1=CC=C(C=C1)C[C@H]2C(=O)NC(=O)S2)C3=CC=CC=N3 (racemic) [rosiglitazone]
Outline: as §1

[10] = compound: CN1CCC(CNc2ccc3ncc(-c4cccc(OC(F)(F)F)c4)n3n2)CC1
Outline: as §1

Sequence of UniProt Q96SL8 (Q96SL8 whole entry, looked up): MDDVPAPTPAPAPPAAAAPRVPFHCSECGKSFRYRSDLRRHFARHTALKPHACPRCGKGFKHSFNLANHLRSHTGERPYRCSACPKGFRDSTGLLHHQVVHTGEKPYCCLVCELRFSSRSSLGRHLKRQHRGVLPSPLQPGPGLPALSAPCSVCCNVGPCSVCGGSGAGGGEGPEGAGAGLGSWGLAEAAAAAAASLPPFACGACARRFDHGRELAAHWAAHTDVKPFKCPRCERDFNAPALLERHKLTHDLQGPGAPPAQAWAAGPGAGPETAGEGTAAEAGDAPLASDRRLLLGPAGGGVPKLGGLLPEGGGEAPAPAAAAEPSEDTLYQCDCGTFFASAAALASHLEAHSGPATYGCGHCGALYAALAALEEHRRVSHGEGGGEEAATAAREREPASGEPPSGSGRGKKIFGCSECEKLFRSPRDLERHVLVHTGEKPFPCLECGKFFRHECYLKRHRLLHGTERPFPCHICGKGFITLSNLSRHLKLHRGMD
Sequence of UniProt O14526 (O14526 whole entry, looked up): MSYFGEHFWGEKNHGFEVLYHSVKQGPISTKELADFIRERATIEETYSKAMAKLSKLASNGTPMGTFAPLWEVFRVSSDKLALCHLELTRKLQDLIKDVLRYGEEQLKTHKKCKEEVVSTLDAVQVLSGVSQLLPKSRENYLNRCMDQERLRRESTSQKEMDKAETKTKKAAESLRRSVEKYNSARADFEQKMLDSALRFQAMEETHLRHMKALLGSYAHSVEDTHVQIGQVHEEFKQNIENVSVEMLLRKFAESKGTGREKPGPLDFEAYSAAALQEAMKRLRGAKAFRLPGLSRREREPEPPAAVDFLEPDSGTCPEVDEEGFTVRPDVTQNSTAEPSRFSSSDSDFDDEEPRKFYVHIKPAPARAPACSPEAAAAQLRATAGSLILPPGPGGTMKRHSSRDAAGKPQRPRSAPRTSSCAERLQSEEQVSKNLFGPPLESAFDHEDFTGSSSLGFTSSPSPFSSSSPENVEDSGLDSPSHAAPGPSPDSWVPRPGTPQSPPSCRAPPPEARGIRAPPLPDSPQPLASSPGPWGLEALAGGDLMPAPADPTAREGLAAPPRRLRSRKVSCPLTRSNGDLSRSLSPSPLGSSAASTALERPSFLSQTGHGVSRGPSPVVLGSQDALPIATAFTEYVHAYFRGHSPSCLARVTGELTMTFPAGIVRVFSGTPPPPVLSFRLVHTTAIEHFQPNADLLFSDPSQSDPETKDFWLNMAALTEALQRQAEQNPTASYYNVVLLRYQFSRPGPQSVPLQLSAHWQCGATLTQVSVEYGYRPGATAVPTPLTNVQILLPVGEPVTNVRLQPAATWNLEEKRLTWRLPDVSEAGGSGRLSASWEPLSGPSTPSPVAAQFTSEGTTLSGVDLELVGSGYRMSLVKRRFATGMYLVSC
Sequence of UniProt O43824 (O43824 whole entry, looked up): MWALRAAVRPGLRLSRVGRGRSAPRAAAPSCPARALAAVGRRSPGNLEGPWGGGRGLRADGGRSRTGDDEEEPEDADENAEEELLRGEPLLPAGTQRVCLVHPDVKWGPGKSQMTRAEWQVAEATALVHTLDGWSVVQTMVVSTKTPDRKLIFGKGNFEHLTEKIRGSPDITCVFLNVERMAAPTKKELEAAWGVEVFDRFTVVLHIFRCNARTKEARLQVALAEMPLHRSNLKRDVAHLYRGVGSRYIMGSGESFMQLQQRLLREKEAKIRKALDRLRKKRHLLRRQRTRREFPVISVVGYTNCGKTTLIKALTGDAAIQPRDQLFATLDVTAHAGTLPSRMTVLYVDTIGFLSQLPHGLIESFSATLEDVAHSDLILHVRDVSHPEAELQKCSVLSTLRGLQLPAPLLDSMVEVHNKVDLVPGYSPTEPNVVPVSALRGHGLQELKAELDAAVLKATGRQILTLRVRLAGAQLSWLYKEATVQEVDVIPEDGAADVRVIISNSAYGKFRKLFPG
Sequence of UniProt Q04446 (Q04446 whole entry, looked up): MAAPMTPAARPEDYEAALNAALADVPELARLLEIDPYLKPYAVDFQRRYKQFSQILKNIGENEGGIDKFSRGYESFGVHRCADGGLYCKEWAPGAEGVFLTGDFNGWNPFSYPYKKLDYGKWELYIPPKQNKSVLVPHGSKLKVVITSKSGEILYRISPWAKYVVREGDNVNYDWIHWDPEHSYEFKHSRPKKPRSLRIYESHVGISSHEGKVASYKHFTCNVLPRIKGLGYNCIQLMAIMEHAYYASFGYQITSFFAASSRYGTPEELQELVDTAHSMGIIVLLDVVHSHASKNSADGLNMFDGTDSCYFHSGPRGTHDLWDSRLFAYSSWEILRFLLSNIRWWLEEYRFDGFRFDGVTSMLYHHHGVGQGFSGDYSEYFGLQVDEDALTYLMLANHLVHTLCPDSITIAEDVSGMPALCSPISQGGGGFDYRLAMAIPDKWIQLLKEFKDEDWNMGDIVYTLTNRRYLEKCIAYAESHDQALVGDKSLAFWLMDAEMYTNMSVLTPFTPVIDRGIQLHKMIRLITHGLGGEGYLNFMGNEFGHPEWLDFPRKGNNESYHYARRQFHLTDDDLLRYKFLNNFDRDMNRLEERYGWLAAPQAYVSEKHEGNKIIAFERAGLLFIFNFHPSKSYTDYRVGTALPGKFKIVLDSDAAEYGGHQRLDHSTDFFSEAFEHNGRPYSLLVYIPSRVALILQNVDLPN
Sequence of UniProt O43427 (O43427 whole entry, looked up): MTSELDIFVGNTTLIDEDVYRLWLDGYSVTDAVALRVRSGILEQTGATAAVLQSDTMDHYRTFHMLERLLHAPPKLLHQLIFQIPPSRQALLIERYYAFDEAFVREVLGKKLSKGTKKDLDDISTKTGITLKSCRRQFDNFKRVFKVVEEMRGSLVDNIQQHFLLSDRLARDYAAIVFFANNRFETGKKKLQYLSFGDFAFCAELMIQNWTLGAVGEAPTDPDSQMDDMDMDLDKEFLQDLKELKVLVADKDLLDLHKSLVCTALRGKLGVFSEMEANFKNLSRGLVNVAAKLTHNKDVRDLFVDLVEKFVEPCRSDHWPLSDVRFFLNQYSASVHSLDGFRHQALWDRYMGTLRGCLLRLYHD
Sequence of UniProt Q9H4G4 (Q9H4G4 whole entry, looked up): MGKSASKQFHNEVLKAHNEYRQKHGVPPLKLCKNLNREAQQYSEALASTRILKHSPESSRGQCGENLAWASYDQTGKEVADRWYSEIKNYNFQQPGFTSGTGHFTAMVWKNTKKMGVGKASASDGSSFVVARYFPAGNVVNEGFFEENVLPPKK
Sequence of UniProt Q9UQC2 (Q9UQC2 whole entry, looked up): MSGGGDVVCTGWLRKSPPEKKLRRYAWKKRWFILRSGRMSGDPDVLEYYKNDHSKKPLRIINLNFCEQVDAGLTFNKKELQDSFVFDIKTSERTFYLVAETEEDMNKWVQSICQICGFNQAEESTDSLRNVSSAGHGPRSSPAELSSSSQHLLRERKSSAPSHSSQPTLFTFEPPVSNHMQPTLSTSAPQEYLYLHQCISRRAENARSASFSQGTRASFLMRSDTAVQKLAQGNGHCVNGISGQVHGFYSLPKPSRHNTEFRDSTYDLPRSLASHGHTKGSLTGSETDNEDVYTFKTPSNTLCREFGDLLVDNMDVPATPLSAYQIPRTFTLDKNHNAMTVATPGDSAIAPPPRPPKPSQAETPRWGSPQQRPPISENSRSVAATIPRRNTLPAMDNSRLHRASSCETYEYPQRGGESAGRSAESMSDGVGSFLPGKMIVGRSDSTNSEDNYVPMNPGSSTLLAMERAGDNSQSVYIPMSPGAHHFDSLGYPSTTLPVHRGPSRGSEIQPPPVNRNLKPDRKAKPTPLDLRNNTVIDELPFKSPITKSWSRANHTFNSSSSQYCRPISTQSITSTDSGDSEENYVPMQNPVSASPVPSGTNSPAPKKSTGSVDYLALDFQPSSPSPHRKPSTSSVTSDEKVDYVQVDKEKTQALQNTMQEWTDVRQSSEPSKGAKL
Sequence of UniProt Q14687 (Q14687 whole entry, looked up): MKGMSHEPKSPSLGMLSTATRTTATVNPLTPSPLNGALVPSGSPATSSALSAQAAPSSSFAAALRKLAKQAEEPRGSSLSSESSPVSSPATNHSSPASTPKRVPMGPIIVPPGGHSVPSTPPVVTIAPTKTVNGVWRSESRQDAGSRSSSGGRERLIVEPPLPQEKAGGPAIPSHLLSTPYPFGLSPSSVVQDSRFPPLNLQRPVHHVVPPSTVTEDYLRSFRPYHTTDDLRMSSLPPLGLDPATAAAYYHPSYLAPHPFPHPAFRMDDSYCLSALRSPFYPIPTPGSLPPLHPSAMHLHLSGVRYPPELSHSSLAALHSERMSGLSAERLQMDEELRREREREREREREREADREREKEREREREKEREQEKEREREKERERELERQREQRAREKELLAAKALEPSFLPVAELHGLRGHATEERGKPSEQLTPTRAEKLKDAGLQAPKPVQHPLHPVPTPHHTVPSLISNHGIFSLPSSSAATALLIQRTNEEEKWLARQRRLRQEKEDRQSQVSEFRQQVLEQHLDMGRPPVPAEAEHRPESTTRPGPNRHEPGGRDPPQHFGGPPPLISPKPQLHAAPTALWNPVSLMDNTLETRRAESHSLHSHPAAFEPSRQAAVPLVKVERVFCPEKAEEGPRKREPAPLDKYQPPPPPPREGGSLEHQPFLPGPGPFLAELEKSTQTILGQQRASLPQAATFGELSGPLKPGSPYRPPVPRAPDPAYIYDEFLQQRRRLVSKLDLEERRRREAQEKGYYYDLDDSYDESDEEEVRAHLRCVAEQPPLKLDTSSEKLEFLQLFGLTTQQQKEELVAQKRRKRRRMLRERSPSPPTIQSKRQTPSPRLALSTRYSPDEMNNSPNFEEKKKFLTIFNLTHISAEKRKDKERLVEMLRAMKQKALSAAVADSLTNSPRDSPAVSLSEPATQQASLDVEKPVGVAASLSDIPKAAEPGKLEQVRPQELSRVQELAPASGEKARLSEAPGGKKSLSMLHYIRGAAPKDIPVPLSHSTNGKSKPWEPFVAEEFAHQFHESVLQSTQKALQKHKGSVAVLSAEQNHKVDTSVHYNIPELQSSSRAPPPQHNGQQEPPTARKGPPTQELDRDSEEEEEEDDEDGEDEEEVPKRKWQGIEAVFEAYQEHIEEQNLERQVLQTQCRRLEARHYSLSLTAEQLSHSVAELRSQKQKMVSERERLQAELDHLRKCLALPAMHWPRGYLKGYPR

HNRNPUL1 (UniProt M0R247) was tested, and the log2 fold change [1] was -0.072, the log2 fold change [2] was 0.16 and the log2 fold change [3] was -0.101. It also gave a log2 fold change [4] of 0.121 and a log2 fold change [5] of 0.21.

For FUT8 (UniProt Q9BYC5), the log2 fold change [1] was -0.327 (active), the log2 fold change [3] was -0.042 and the log2 fold change [6] was 0.002. For the same target, the log2 fold change [4] was 0.08, the log2 fold change [7] was 0.06 and the log2 fold change [8] was 0.175. It also gave a log2 fold change [9] of -0.001, a log2 fold change [5] of -0.04 and a log2 fold change [10] of -0.057.

HSPA2 (UniProt P54652) showed a log2 fold change [3] of -0.014, a log2 fold change [4] of -0.012 and a log2 fold change [9] of 0.02.

FIZ1 (UniProt Q96SL8) showed a log2 fold change [1] of 0.169, a log2 fold change [3] of 0.088 and a log2 fold change [6] of -0.071. It also gave a log2 fold change [7] of -0.125, a log2 fold change [8] of -0.06 and a log2 fold change [5] of 0.138. It also gave a log2 fold change [10] of 0.024.

GEMIN2 (UniProt O14893) gave a log2 fold change [1] of -0.203, a log2 fold change [2] of -0.061 and a log2 fold change [3] of -0.057. For the same target, the log2 fold change [6] was 0.011, the log2 fold change [7] was 0.013 and the log2 fold change [8] was 0.019. For the same target, the log2 fold change [9] was 0.059, the log2 fold change [5] was 0.101 and the log2 fold change [10] was 0.031.

Target GNL3 (UniProt Q9BVP2) has a log2 fold change [1] of 0.018, a log2 fold change [3] of -0.197 and a log2 fold change [6] of -0.06. It also gave a log2 fold change [7] of 0.118, a log2 fold change [8] of 0.002 and a log2 fold change [9] of 0.046. It also gave a log2 fold change [5] of -0.103 and a log2 fold change [10] of 0.081.

Target FAT1 (UniProt Q14517) has a log2 fold change [2] of 0.009, a log2 fold change [3] of -0.048 and a log2 fold change [6] of -0.05. For the same target, the log2 fold change [4] was 0.006, the log2 fold change [7] was -0.018 and the log2 fold change [8] was 0.07. The log2 fold change [9] was 0.095, the log2 fold change [5] was -0.11 and the log2 fold change [10] was 0.082.

In the case of ICMT (UniProt O60725), the log2 fold change [1] is reported as 0.202, the log2 fold change [2] is reported as 0.138 and the log2 fold change [3] is reported as -0.027. The log2 fold change [6] was -0.029, the log2 fold change [4] was 0.073 and the log2 fold change [8] was 0.061. For the same target, the log2 fold change [9] was 0.033 and the log2 fold change [5] was -0.051.

In the case of GPNMB (UniProt Q14956), the log2 fold change [1] is reported as 0.206, the log2 fold change [6] is reported as -0.191 and the log2 fold change [4] is reported as 0.149.

IDH3A isoform 2 (UniProt P50213) showed a log2 fold change [3] of -0.056, a log2 fold change [4] of -0.14 and a log2 fold change [9] of 0.003.

Target GSE1 (UniProt Q14687) has a log2 fold change [3] of -0.003, a log2 fold change [8] of -0.117 and a log2 fold change [9] of 0.151. The log2 fold change [5] was -0.004.

Target GOPC (UniProt Q9HD26) has a log2 fold change [2] of -0.015, a log2 fold change [3] of 0.022 and a log2 fold change [6] of -0.053. The log2 fold change [4] was 0, the log2 fold change [7] was 0.149 and the log2 fold change [8] was 0.056. The log2 fold change [9] was -0.06, the log2 fold change [5] was 0.153 and the log2 fold change [10] was 0.485.

Work on GAB2 (UniProt Q9UQC2) yielded a log2 fold change [1] of -0.203, a log2 fold change [2] of -0.009 and a log2 fold change [6] of 0.065. The log2 fold change [4] was -0.085, the log2 fold change [7] was 0.034 and the log2 fold change [8] was -0.016. The log2 fold change [5] was 0.002 and the log2 fold change [10] was -0.458.

For FCHO1 (UniProt O14526), the log2 fold change [1] was -0.186, the log2 fold change [2] was -0.768 (active) and the log2 fold change [3] was 0.168. It also gave a log2 fold change [6] of 0.05, a log2 fold change [4] of 0.067 and a log2 fold change [8] of 0.112. It also gave a log2 fold change [5] of 0.025.

Work on GPD1 (UniProt P21695) yielded a log2 fold change [2] of -0.161, a log2 fold change [3] of 0 and a log2 fold change [6] of -0.205. The log2 fold change [4] was -0.23, the log2 fold change [7] was -0.011 and the log2 fold change [8] was -0.045. It also gave a log2 fold change [9] of 0.027, a log2 fold change [5] of -0.126 and a log2 fold change [10] of -0.183.

GTPBP6 (UniProt O43824) was tested, and the log2 fold change [1] was -0.07, the log2 fold change [3] was -0.041 and the log2 fold change [6] was 0.026. It also gave a log2 fold change [4] of 0.025, a log2 fold change [7] of -0.079 and a log2 fold change [8] of 0.034. It also gave a log2 fold change [9] of 0.299, a log2 fold change [5] of -0.13 and a log2 fold change [10] of -0.007.

With FOXO3 (UniProt O43524) the log2 fold change [1] was -0.092, the log2 fold change [2] was -0.061 and the log2 fold change [6] was 0.007. It also gave a log2 fold change [4] of -0.213, a log2 fold change [7] of -0.004 and a log2 fold change [8] of 0.055. For the same target, the log2 fold change [5] was 0.158 and the log2 fold change [10] was -0.188.

IGF2 isoform 3 (UniProt P01344) gave a log2 fold change [4] of -0.395, a log2 fold change [8] of -0.218 and a log2 fold change [5] of 0.135.

HNRNPK isoform 3 (UniProt P61978) was tested, and the log2 fold change [1] was 0.121, the log2 fold change [3] was -0.062 and the log2 fold change [6] was -0.035. For the same target, the log2 fold change [4] was 0.034, the log2 fold change [7] was 0.032 and the log2 fold change [8] was 0.012. For the same target, the log2 fold change [9] was -0.035, the log2 fold change [5] was -0.057 and the log2 fold change [10] was 0.076.

In the case of GBE1 (UniProt Q04446), the log2 fold change [1] is reported as 0.042, the log2 fold change [2] is reported as -0.61 (active) and the log2 fold change [6] is reported as 0.168. For the same target, the log2 fold change [4] was 0.016, the log2 fold change [8] was 0.058 and the log2 fold change [9] was -0.128. It also gave a log2 fold change [5] of 0.071.

In the case of GOLGA8R (UniProt I6L899), the log2 fold change [1] is reported as -0.036, the log2 fold change [2] is reported as -0.4 and the log2 fold change [4] is reported as -0.233. For the same target, the log2 fold change [7] was -0.182, the log2 fold change [8] was 0.191 and the log2 fold change [9] was 0.074. It also gave a log2 fold change [5] of -0.003 and a log2 fold change [10] of -0.033.

Work on FUNDC1 (UniProt Q8IVP5) yielded a log2 fold change [2] of 0.078 and a log2 fold change [9] of -0.13.

With H3-3A (UniProt P84243) the log2 fold change [1] was -0.083, the log2 fold change [2] was -0.239 and the log2 fold change [3] was 0.147. For the same target, the log2 fold change [4] was -0.123, the log2 fold change [8] was -0.083 and the log2 fold change [9] was 0.076. It also gave a log2 fold change [5] of 0.045.

With FIBP (UniProt O43427) the log2 fold change [1] was 0.164, the log2 fold change [2] was -0.093 and the log2 fold change [6] was -0.023. The log2 fold change [4] was -0.026, the log2 fold change [7] was -0.023 and the log2 fold change [8] was -0.043. For the same target, the log2 fold change [9] was -0.012, the log2 fold change [5] was -0.072 and the log2 fold change [10] was -0.229.

For GLIPR2 (UniProt Q9H4G4), the log2 fold change [1] was -0.047, the log2 fold change [2] was 0.163 and the log2 fold change [6] was -0.088. It also gave a log2 fold change [4] of -0.041, a log2 fold change [7] of -0.032 and a log2 fold change [8] of -0.117. It also gave a log2 fold change [9] of 0.151, a log2 fold change [5] of -0.084 and a log2 fold change [10] of -0.239.

From the supplement of paper PMC10849652
